Screening data: PubChem, National Center for Advancing Translational Sciences (NCATS)
Shown are actives, neighbours in structure and some others; about 2.3% of the full set was active somewhere.
TRPV1 agonist – agonists of human vanilloid receptor 1 (TRPV1). TRPV1-expressing cells, Fluo-8 calcium influx, agonist mode. activation, % at 8.33 µM. actives 0.19% (n = 320,000). AID 540275; in the data active = activation above about 80%; inconclusive = between about 30% and that limit; note: 0% is about no effect
Target sequence (Q8NER1 whole entry, looked up): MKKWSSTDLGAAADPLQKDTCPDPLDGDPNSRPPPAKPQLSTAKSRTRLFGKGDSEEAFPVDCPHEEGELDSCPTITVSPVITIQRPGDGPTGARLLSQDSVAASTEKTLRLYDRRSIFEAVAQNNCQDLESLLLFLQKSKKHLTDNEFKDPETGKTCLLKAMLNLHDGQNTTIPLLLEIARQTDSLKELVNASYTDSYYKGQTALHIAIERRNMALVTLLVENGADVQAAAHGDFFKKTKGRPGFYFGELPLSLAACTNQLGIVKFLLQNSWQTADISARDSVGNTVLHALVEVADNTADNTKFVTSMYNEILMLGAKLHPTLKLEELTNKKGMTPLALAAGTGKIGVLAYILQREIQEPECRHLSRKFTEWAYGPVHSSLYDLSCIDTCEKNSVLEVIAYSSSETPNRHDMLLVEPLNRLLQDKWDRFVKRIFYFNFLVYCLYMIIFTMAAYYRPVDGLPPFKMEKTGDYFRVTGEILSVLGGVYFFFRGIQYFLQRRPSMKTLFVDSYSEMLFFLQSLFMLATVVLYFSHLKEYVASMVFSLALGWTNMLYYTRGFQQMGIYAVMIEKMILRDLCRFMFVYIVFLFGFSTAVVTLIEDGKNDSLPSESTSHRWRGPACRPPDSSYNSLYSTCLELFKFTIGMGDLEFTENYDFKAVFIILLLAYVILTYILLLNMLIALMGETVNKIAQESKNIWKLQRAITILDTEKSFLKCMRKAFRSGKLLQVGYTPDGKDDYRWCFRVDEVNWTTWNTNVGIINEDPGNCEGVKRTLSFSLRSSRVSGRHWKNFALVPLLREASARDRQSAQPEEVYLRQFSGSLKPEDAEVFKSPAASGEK
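Cells expressing TRPV1 were dye-loaded with Fluo-8 and read kinetically: 10 s baseline, 3 min after compound (agonist portion), then 2 min after EC20 capsaicin (allosteric enhancer portion). Calcium-bound dye fluorescence at 480/520 nm.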
Giardia kill – kills Giardia lamblia | Giardia lamblia trophozoite viability | activity change, % at 7.66 µM, hits read low | actives 0.15% (n = 340,000); in the data active = activity change below about -80%; inconclusive = between about -30% and that limit;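 note: parasites exposed to compound for two days anaerobically before the ATP read; % is set by controls: 0 for no effect and ±100 for the full control effect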
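ATP-content bioluminescence gauges trophozoite survival. Cells (100/well) receive compound and incubate anaerobically for 48 hrs at 37 deg C; detection reagent follows for 15-30 min at room temperature.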
TRPV1 potentiator – human TRPV1 potentiation. Q8NER1. TRPV1-expressing cells, Fluo-8 calcium influx, capsaicin EC20 potentiation. potentiation, % at 8.33 µM. actives 0.02% (n = 320,000). AID 540277; in the data active = potentiation above about 80%; inconclusive = between about 30% and that limit; note: 0% is about no effect
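Cells expressing TRPV1 were dye-loaded with Fluo-8 and read kinetically: 10 s baseline, 3 min after compound (agonist portion), then 2 min after EC20 capsaicin (allosteric enhancer portion). Calcium-bound dye fluorescence at 480/520 nm.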
ELG1 DNA repair – inhibitors of ELG1-dependent DNA repair in HEK293T cells | AID 504467 | HEK293T ELG1-luciferase reporter, luminescence, 16 h; DNA damage induced by 5-fluorouridine | actives 2.3% (n = 330,000) | Potency, µM (highest dose often 46.1 µM), without a hit: at the highest dose activity change, negative = inhibition, actives largely listed as inhibitors; note: potency is the fitted concentration of half-maximal effect; % is set by controls: 0 for no effect and ±100 for the full control effect; nearly all actives have a fitted effect of over 55% in size
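HEK293T cells expressing luciferase-tagged ELG1 (2,000/well) received 5-Fluorouridine plus compound or DMSO for 16 hr at 37 °C. Luciferase was read by ONE-Glo luminescence after 30 min at room temperature.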
FUS suppressor – rescues growth of FUS-expressing yeast; Potency, µM (highest dose often 76.6 µM), usual class: activators; AID 1347120; actives 0.24% (n = 390,000); S. cerevisiae FUS-expressing, growth rescue, OD600, 24 h;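 note: potency is the fitted concentration of half-maximal effect; plate controls were DMSO vehicle for no effect and reference control for full effect; nearly all actives have a fitted effect of over 55% in size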
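Yeast FUS proteinopathy model; galactose-induced FUS (2%), starting OD 0.005. Cpds in dilution series, 24hr, 30C, 99% humidity. Abs 600 nm growth. Pos ctrl CP55940 (top 92uM final); neg ctrl DMSO.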
* = called active by the depositor; i = inactive; ? = inconclusive; / = not tested or not shown. Unless noted, calls come from the whole dose curve; as a rule, active = well fitted curve in the direction sought with a large enough effect; inconclusive = small, poorly fitted or top-dose-only effect, or another doubt; inactive = no such curve, though single readings can be large; an effect the other way counts as inactive or inconclusive.

SMILES	TRPV1 agonist	Giardia kill	TRPV1 potentiator	ELG1 DNA repair	FUS suppressor
Cc1ccc2nc(NC(=O)C3CCCN(S(=O)(=O)c4cccc5nsnc45)C3)sc2c1 (configuration not stated)	2	19	7	18µM*	i
CC(C)Oc1ccccc1NC(=O)CSc1nc2ccccc2c(=O)n1C	5	-11	-19	?	i
O=C(CCl)N1N=C(c2cccs2)CC1c1ccco1 (configuration not stated)	1	19	-2	23µM*	i
CCCCCCCCN1C(=O)[C@H](CC(=O)N2CCN(C(=O)C3CC3)CC2)C[C@@]2(C(=O)OC)CC(C)(C)CC=C12	/	/	/	/	16µM*
COc1ccc(-n2nc([N+](=O)[O-])c(=NCCc3cccc(C)c3)n2O)cc1	4	-85*	-6	-4%	i
O=C(Cn1nnc(-c2ccccc2Cl)n1)Nc1ccc(Br)cc1	/	/	/	/	i
C#CCOCCOCCOCCNc1nc(N2CCN(C(=O)CCCCCCCCCCNC(=O)[C@H](CCCCN)n3cc(C)nn3)CC2)nc(N2CCN(C(=O)CCCCCCCCCCNC(=O)[C@@H]([C@H](C)CC)n3cc(CCCCCN)nn3)CC2)n1	6	/	5	?	/
Cc1cnc(NC(=O)Cc2ccc(Br)cc2)s1	18	-4	17	11%	i
Cc1nn(-c2ccccc2)c(-n2cccc2)c1C(=O)NCCc1ccc(Cl)cc1	/	/	/	/	i
O=C1c2cccc(OCC(=O)N3CCCc4ccccc43)c2CCN1Cc1cccnc1	3	11	-17	7.3µM*	i
O=C(O)/C=C/c1cccc(NS(=O)(=O)c2ccccc2)c1	1	4	2	-5%	i
CCCCOc1ccc(C2C(=O)N(C3CCCCC3)CC(=O)N2C2CCCCC2)cc1 (configuration not stated)	/	/	/	/	i
Cc1cccc(NC(=O)CN2CCc3cc4c(cc3C2C)OCCCO4)c1 (configuration not stated)	21	-12	-11	21µM*	i
COc1ccc(C)cc1NC(=O)C1CCCN(S(=O)(=O)c2ccc(-n3cnnn3)cc2)C1 (configuration not stated)	29	5	-13	?	i
O=C(Cn1nc(-c2ccccc2)ccc1=O)Nc1ccc(N2CCN(C(=O)c3cccs3)CC2)cc1	0	-16	2	-8%	8.9µM*
COc1cccc(CCNC(=O)C2CCCN(c3ncnc4c3nc3n4CCCCC3)C2)c1OC (configuration not stated)	3	11	-2	7.3µM*	i
COc1ccc(CCNC(=O)CCc2cn(Cc3ccccc3Cl)c3ccccc23)c(OC)c1	/	/	/	/	i
Cc1ccc(C)c(-n2nnnc2Sc2nnnn2-c2ccccc2)c1	9	7	-7	21µM*	i
Cc1c([N+](=O)[O-])cc(C(=O)Nc2ccc(Cc3ccncc3)cc2)cc1[N+](=O)[O-]	?	-24	-3	10µM*	i
Cc1nc(CC(=O)Nc2cccc(C)c2C)cs1	/	/	/	/	i
CCCCCn1c(=O)[nH]c2cc(C(=O)NCc3ccc4c(c3)OCO4)ccc2c1=O	3	2	0	18%	i
CC(=O)c1cccc(NC(=O)c2ccc(N(Cc3ccccc3C)S(C)(=O)=O)cc2)c1	0	3	-6	26µM*	i
Cc1ccc(C2(c3noc(CN4CCC(c5ccncc5)CC4)n3)CCCC2)cc1	15	7	-4	16µM*	i
COc1ccc(/C=N/NC(=O)c2cc3c(ccc4ccccc43)o2)c(OC)c1	-2	-8	6	?	?
O=C1C=C(Nc2ccccc2O)c2ccccc2C1=O	8	-15	3	?	/
SMILES	TRPV1 agonist	Giardia kill	TRPV1 potentiator	ELG1 DNA repair	FUS suppressor
CC(CNC(=O)c1cnn(-c2ccc(F)cc2)c1-n1cccc1)c1ccccc1 (configuration not stated)	/	/	/	/	i
O=C(C1=C[C@H](c2ccccc2)C[C@H](OCc2ccc(CO)cc2)O1)N1CCN(Cc2ccc3c(c2)OCO3)CC1	20	-4	-1	8.2µM*	i
CCOC(=O)c1c(-c2ccc(C)o2)csc1NC(=S)NC(=O)c1cccs1	-4	-19	13	16µM*	i
N#Cc1ccc(-c2cccs2)nc1SCc1ccc(Cl)cc1Cl	/	/	/	/	i
COC(=O)c1cccc(NC(=O)CSc2nc3cccnc3n2C)c1	3	10	8	13µM*	i
COCCOC(=O)c1c(C)oc2c1cc(NS(=O)(=O)c1ccc(Cl)c(C)c1)c1ccccc12	/	/	/	/	i
COc1cc(Cl)c(C)cc1NC(c1ccccc1)c1nnc(-c2ccccc2Cl)o1 (configuration not stated)	/	/	/	/	i
CCOC(=O)c1[nH]c2cc(OC)c(OC)cc2c1NC(=O)C(C)N1CCN(Cc2ccccc2)CC1 (configuration not stated)	-3	-4	-7	9.2µM*	i
COc1ccc2cc3c(N)nn(C(=O)Cc4c[nH]c5ccccc45)c3nc2c1	1	19	26	1.5µM*	i
COc1ccc(OC)c(/C=C/C(=O)N2CCN(S(=O)(=O)c3ccc(C)cc3C)CC2)c1	-5	16	6	?	/
COc1ccc2nc(NC(=O)CN(c3ccc(C)cc3)S(=O)(=O)c3c(C)nn(C)c3C)sc2c1	-4	-8	-26	23µM*	i
COc1cc(/C=C/C(=O)c2ccc(NS(=O)(=O)c3ccc(C)cc3)cc2)cc(OC)c1O	1	-5	-3	10µM*	?
CCOC(=O)c1c(C)oc2nc(C)nc(NCc3ccc(F)cc3)c12	/	/	/	/	i
Cc1cc(-c2ccc(S(=O)(=O)Nc3ccccc3F)s2)on1	/	/	/	/	i
O=C(NCc1nc2ccccc2[nH]1)C1=C[C@@H](C2CCCCC2)C[C@@H](OCc2ccc(CO)cc2)O1	3	?	?	?	32µM*
CC1(C)Cc2c(C#N)c(N3CCN(C(=O)c4ccccc4Cl)CC3)nc(-c3ccco3)c2CS1	-7	9	9	?	11µM*
CC(=O)Oc1ccc(N(C(C)=O)S(=O)(=O)c2cccs2)c2ccccc12	1	-15	-3	15µM*	i
O=C(CNc1cccc2ccccc12)N/N=C/c1ccc([N+](=O)[O-])o1	-2	-96*	4	?	i
Cc1cc(N2CCN(C(=O)c3ccco3)CC2)n2nc(-c3cccc(F)c3)cc2n1	?	-1	-18	16µM*	i
